Active and inactive are the calls of the source. How the source made its calls: active means hit-call score of the fitted dose curve at least 0.9, where 1 is the maximum; inactive means score below 0.9.
Assay: APR_HepG2_NuclearSize_1hr: Apredica 1-hour HepG2 Assay for Nuclear Size (AID 2282670)
Conditions: high-content imaging, actives raise or lower the signal
Description: APR_HepG2_1hr is a cell-based, multiplexed-readout assay that uses HepG2, a human liver cell line, with measurements taken at 1 hour after chemical dosing in a 384-well plate.APR_HepG2_NuclearSize_1hr is one of 10 assay component(s) measured or calculated from the APR_HepG2_1hr assay. It is designed to make measurements of cell phenotype, a form of morphology reporter, as detected with fluorescence intensity signals by HCS Fluorescent Imaging technology.Data from the assay component APR_HepG2_NuclearSize_1hr was analyzed into 1 assay endpoint. This assay endpoint, APR_HepG2_NuclearSize_1hr, was analyzed with bidirectional fitting relative to DMSO as the negative control and baseline of activity. Using a type of morphology reporter, measures of all nuclear dna for gain or loss-of-signal activity can be used to understand the signaling at the nuclear-level. Furthermore, this assay endpoint can be referred to as a primary readout, because this assay has produced multiple assay endpoints where this one serves a signaling function. To generalize the intended target to other relatable targets, this assay endpoint is annotated to the cell morphology intended target family, where the subfamily is organelle conformation.
Cells were treated with dimethyl sulfoxide (DMSO) as a solvent control at a final concentration of 0.5% v/v or with compounds in DMSO with a resulting final DMSO concentration of 0.5% v/v. Compound treatment was done at concentrations of 0.39, 0.78, 1.56, 3.12, 6.24, 12.5, 25, 50, 100, and 200 uM in duplicate on each plate. Cells were treated with compounds for 1, 24, or 72 hr. Carbonyl […] m-chloro-phenylhydrazone (CCCP) and taxol were used as positive controls for mitochondrial function and cytoskeletal stability, respectively; DMSO served as the negative control for this experiment. Cells were fixed by the direct addition of 50 uL formaldehyde in Hank's Balanced Salt Solution (HBSS) to a final concentration of 3.7%. After incubation in the fixation medium for 30 min at room temperature (293-298 K), cells were rinsed twice with HBSS and treated with cell permeabilization buffer (16 uL of 0.5% Triton X-100) for 10 min at room temperature (293-298 K) before labeling. For mitochondrial membrane potential and mitochondrial measurements, pre-fixed cells were incubated with 50 uL of MitoTracker Red CMXRos (Invitrogen) at a concentration of 250 nM for 30 min before fixation. In the remaining cases, post-fixed cells were labeled by incubation with a multiplexed mixture of primary antibodies in HBSS for 60 min at room temperature (293-298 K) to detect immunoreactivity of c-Jun (1:500), phospho-histone H3 (1:100), phospho-histone H2A.x (1:200), p53 (1:400), alpha-tubulin (1:200) and Hoechst 33342 (2 ug/mL). Cells were labeled for multiplexed imaging on two separate plates: a) Hoechst 33342, MitoTracker Red, phospho-histone H3, and alpha-tubulin, and b) Hoechst 33342, phospho-histone H2A.x, and c-Jun. A final rinse with HBSS (50 uL) was performed before analysis. The primary and secondary antibodies for the proteins were phospho-histone H3 (rabbit anti-phospho-histone H3 and FITC-donkey anti-rabbit IgG), phospho-histone H2A.x (mouse anti-phospho-histone H2A.x and FITC-donkey anti-mouse IgG), c-Jun (rabbit anti-phospho-c-Jun and Cy3-donkey anti-rabbit IgG), p53 (sheep anti-p53 and Cy5-donkey anti-sheep IgG), alpha-tubulin (mouse anti-alpha-tubulin and Cy5-donkey anti-mouse IgG). These antibodies are available as the CellCiphr HepG2 assay kit (Millipore).Digital images of each well were captured using a Cellomics ArrayScan VTI (Thermo Scientific Cellomics) (0.8 NA objective, 0.63x optical coupler, and XF-93 filter set) at 20x magnification. The images were acquired using the autofocus feature of the ArrayScan instrument, which entails the following steps. First, the camera focuses on channel 1 (Hoechst 33342), where nuclei are identified. Second, a Z offset of 1 um is used for capturing mitochondria (MitoTracker Red). […]

SMILES	outcome
CS(=O)(=O)c1cc(C(F)(F)F)ccc1C(=O)c1cnoc1C1CC1	inactive
COc1cc(Cl)c(OC)cc1Cl	inactive
CCOc1nc(C(Cl)(Cl)Cl)ns1	inactive
COP(=S)(OC)Oc1ccc([N+](=O)[O-])c(C)c1	inactive
CCOc1cc(C(C)(C)C)ccc1C1COC(c2c(F)cccc2F)=N1 (stereo not given)	inactive
CC(C)N1C(=O)c2ccccc2NS1(=O)=O	inactive
CCC(C)n1c(=O)[nH]c(C)c(Br)c1=O (stereo not given)	inactive
CS(=O)(=O)c1ccc(C(=O)C2C(=O)CCCC2=O)c([N+](=O)[O-])c1	inactive
CCOP(=S)(OCC)Oc1nc(Cl)n(C(C)C)n1	inactive
CN=C=S	inactive
COP(=O)(OC)O/C(C)=C/C(=O)N(C)C	inactive
CSC(=O)c1c(C(F)F)nc(C(F)(F)F)c(C(=O)SC)c1CC(C)C	inactive
CC(C)(C)C(=O)C(Oc1ccc(Cl)cc1)n1cncn1 (stereo not given)	inactive
COC(=O)N(C(=O)N1CO[C@@]2(C(=O)OC)Cc3cc(Cl)ccc3C2=N1)c1ccc(OC(F)(F)F)cc1	inactive
COP(=S)(OC)SCn1nnc2ccccc2c1=O	inactive
Cc1c(COC(=O)[C@@H]2[C@H](/C=C(\Cl)C(F)(F)F)C2(C)C)cccc1-c1ccccc1	inactive
CO/N=C(/C1=NOCCO1)c1ccccc1Oc1ncnc(Oc2ccccc2Cl)c1F	inactive
Cc1nc(N(C)C)nc(OC(=O)N(C)C)c1C	inactive
O=C1C2CC=CCC2C(=O)N1SC(Cl)(Cl)Cl (stereo not given)	inactive
CN/C(=N\[N+](=O)[O-])NCc1cnc(Cl)s1	inactive

SMILES	outcome
Cn1c(-c2ccccc2)cc(-c2ccccc2)[n+]1C	inactive
CNC(=O)Oc1cccc2ccccc12	inactive
CC(C)=CC1C(C(=O)OCc2coc(Cc3ccccc3)c2)C1(C)C (stereo not given)	inactive
CCN(CC)C(=O)C(C)Oc1cccc2ccccc12 (stereo not given)	inactive
CNC(=O)N(C)c1nnc(C(C)(C)C)s1	inactive
CC1(C)CON(Cc2ccccc2Cl)C1=O	inactive
CCOc1nc(F)cc2nc(S(=O)(=O)Nc3c(Cl)cccc3Cl)nn12	inactive
Cc1cnc(C2=NC(C)(C(C)C)C(=O)N2)c(C(=O)O)c1 (stereo not given)	inactive
Nc1c(Cl)c(Cl)nc(C(=O)O)c1Cl	inactive
COc1cc(OC)nc(NC(=O)NS(=O)(=O)c2ncccc2OCC(F)(F)F)n1	inactive
CC(C)C1(C)N=C(c2ncccc2C(=O)O)NC1=O (stereo not given)	inactive
CC(C)N1C(=O)N(c2ccccc2)CSC1=NC(C)(C)C	inactive
O=c1n(Cl)c(=O)n(Cl)c(=O)n1Cl	inactive
CCCCC(O)(Cn1cncn1)c1ccc(Cl)cc1Cl (stereo not given)	inactive
O=P(O)(O)CCCl	inactive
C=CCOC(=O)C(C)(C)OC(=O)c1cc(-n2c(=O)cc(C(F)(F)F)n(C)c2=O)ccc1Cl	inactive
N#Cc1c(Cl)cccc1Cl	inactive
COCc1cnc(C2=NC(C)(C(C)C)C(=O)N2)c(C(=O)O)c1 (stereo not given)	inactive
CCCN(CC)CC1COC2(CCC(C(C)(C)C)CC2)O1 (stereo not given)	inactive
CCN(CC)c1nc(C)cc(OP(=S)(OC)OC)n1	inactive
